# Measured values from PubChem BioAssay (NCATS).
# Results filed as inconclusive are left out. Values without a mark were called inactive. Calls of active or inactive are those of the source. Calls come from the whole dose curve; as a rule, active = well fitted cell-killing curve with a large enough effect; inconclusive = small, poorly fitted or top-dose-only effect; inactive = flat fitted curve, though single readings scatter.
# Assay: Quantitative highthroughput screen to assess conditional lethalithy of P12 Ichikawa cells grown in Human Plasma-Like Medium with dialyzed fetal bovine serum (HPLM+ds) (AID 1963879); note: nearly all actives have a fitted effect of over 35% in size
# Conditions: ATP luminescence, 48 h; Potency: viability; series mostly up to 45.8 µM; viability: at the top concentration
# Description: Assay Provider: Jason Cantor Ph.D.
# Department of Biochemistry
# University of Wisconsin-Madison, Madison, WI, USA
# Chemical screening studies have identified drug sensitivities across hundreds of cancer cell lines but most putative therapeutics fail to translate. Discovery and development of drug candidates in models that more accurately reflect nutrient levels in human blood is a major challenge. Here we performed high-throughput screens in conventional versus Human Plasma-Like Medium (HPLM) to identify compounds that were "missed" when screening using the artificial culture condition. Sets of conditional anticancer compounds spanned phases of clinical development and included non-oncology drugs were assessed. […] We also traced conditional phenotypes for several chemotherapeutics to availability of HPLM-specific metabolites and confirmed others for compounds whose reported targets are encoded by nonessential genes. Our findings establish generalizable strategies for exploiting conditional lethality in HPLM to reveal therapeutic candidates and mechanisms of action in cancer cells.
# Described herein are the results of each viability screens against three cell lines: NOMO1 (an acute myeloid leukemia cell line); P12-Ichikawa (a T-cell acute lymphoblastic leukemia); and SEM (a B-cell ALL). Each assay was screened using 3 different cell culture media: homemade human plasma-Like medium with 10% dialyzed fetal bovine serum (HPLM+ds); RPMI1640 with 10% untreated FBS and 5mM glucose (RPMI+s); and RPMI1640 with 10% dialyzed fetal bovine serum and 5 mM glucose (RPMI+ds).
# PROTOCOL TABLE (as described by Inglese J, Shamu CE and Guy RK. 2007)
# SEQUENCE No. (e.g., 1, 2, 3, etc.); […] (e.g., Cells, Incubation, Reagent, etc.); VALUE and DESCRIPTION.
# 1; Cells; 5 uL; white, solid bottom 1536-well Greiner assay plate.
# 2; Compounds; 23 nL; Kalypsis pin tool (Wako USA) equipped with a 1536-well pin head to transfer to the assay plates.
# 3; Incubation; 48 hours; 37C incubation.
# 4; Reagent; 3 uL; CellTiter Glo (Promega).
# 5; Incubation; 5 min, room temperature
# 6; Detection; Luminescence, Viewlux PerkinElmer.
# NOTES (numbers refer to Sequence numbers above)
# 1. Briefly, 5 ul of cell reagent was dispensed using a Multidrop Combi Dispenser. The NOMO1 and SEM cells were plated at 500 cells/well and the P12-Ichikawa line at 1000 cells/well.
# 2. After seeding the cells, 23 nL of MIPE 4.1 library compounds (in DMSO) were added to each plate using a Kalypsys 1536 Pintool dispenser. Bortezomib at final concentration of […] and DMSO were added to each plate as positive and negative controls respectively. For each screen, MIPE 4.1 compounds were added over an eleven-point concentration range […] in 3-fold dilutions.
# 3. Each plate was covered with a stainless steel gasketed lid to prevent evaporation and incubated for 48 hour at 37C, 95% relative humidity, and 5% CO2.
# 4-5. Three microliter CellTilter-GloTM luminescent substrate mix (Promega) reagent was added to the assay plate and incubated at room temperature for 5 min.
# 6. The luminescence signal was measured using a ViewLux (PerkinElmer) multiplate reader with a 2 second exposure time per plate. Data for each compound were normalized as percent viability such that measurements for DMSO and the empty well controls in each plate were defined as 100% and 0%, respectively.
# Potency is the fitted concentration of half-maximal effect.
SMILES,viability,Potency
Nc1nc(OCc2ccccc2)c2[nH]cnc2n1,96.5%,
C[C@@H](c1ncncc1F)[C@](O)(Cn1cncn1)c1ccc(F)cc1F,91.6%,
NS(=O)(=O)c1cccc2c1C(=O)c1cccc(O)c1C2=O,,26400 nM (active)
c1ccc2c(CCNc3ccc(Nc4ccncc4)cc3)c[nH]c2c1,,23500 nM (active)
OC1CCC(Nc2ncc3nc(Nc4c(F)cc(F)cc4F)n([C@@H]4CCOC4)c3n2)CC1 (stereo not given in full),97.4%,
O=C(Nc1ccccc1)Nc1ccc(-c2ccc(C(=O)[C@H]3CCC[C@H]3C(=O)O)cc2)cc1,78.5%,
Cc1ccccc1-n1c(Cn2nc(-c3cccc(O)c3)c3c(N)ncnc32)nc2cccc(C)c2c1=O,,2960 nM (active)
COc1cc2ncnc(Nc3cccc(Br)c3)c2cc1OC,102%,
C=CC(=O)Nc1ccc2ncnc(Nc3ccc(OCc4cccc(F)c4)c(Cl)c3)c2c1,,7430 nM (active)
CC=C(C)C(=O)O[C@H]1C(C)=C[C@]23C(=O)[C@@H](C=C(CO)[C@@H](O)[C@]12O)[C@H]1[C@@H](C[C@H]3C)C1(C)C,66.9%,
CCCCCCOC(=O)N=C(N)c1ccc(NCc2nc3cc(C(=O)N(CCC(=O)OCC)c4ccccn4)ccc3n2C)cc1,79.4%,
Cc1ccccc1C(OCCN(C)C)c1ccccc1 (stereo not given),106%,
OC[C@H]1O[C@@H](OCCc2ccc(O)cc2)[C@H](O)[C@@H](O)[C@H]1O,100%,
c1cc(CN2CCCNCCNCCCNCC2)ccc1CN1CCCNCCNCCCNCC1,111%,
CNC(=O)c1ccc(N2C(=S)N(c3cnc(C#N)c(C(F)(F)F)c3)C(=O)C23CCC3)cc1F,89.9%,
COc1cc2ncnc(Nc3cccc(Cl)c3)c2cc1OC,,4690 nM (active)
Nc1ccccc1NC(=O)c1ccc(CNC(=O)OCc2cccnc2)cc1,,2350 nM (active)
CN(NC(=O)CC(=O)NN(C)C(=S)c1ccccc1)C(=S)c1ccccc1,,83.1 nM (active)
COc1cc2ncn(-c3cc(OCc4ccccc4C(F)(F)F)c(C(N)=O)s3)c2cc1OC,,1320 nM (active)
COc1ccc(-n2nc(C(N)=O)c3c2C(=O)N(c2ccc(N4CCCCC4=O)cc2)CC3)cc1,,2640 nM (active)

SMILES,viability,Potency
CCCCCCCCCCCC1=C(O)C(=O)C=C(O)C1=O,,2090 nM (active)
COC1=C(OC)C(=O)C(CC=C(C)CCC=C(C)CCC=C(C)CCC=C(C)CCC=C(C)CCC=C(C)CCC=C(C)CCC=C(C)CCC=C(C)CCC=C(C)C)=C(C)C1=O,104%,
CC(C)=CCCC(C)=CCCC(C)=CCCC(C)=CCCC(C)=CCCC(C)=CCCC(C)=CCCC(C)=CCCC(C)=CCO,109%,
COc1ccc(C=Cc2cc(OC)c(OC)c(OC)c2)cc1NC(=O)[C@H](N)CO,,29.6 nM (active)
COc1ccc(OC)c(-c2nnc3ccc(-c4ccc(OC)c(O[C@@H]5CCOC5)c4)nn23)c1,80.2%,
Cc1ccc2c(c1)C(=O)[C@]1(O)CCN(c3ccccc3)C1=N2,103%,
Cc1cn([C@H]2C[C@H](N=[N+]=[N-])[C@@H](CO)O2)c(=O)[nH]c1=O,,10500 nM (active)
C[C@H](NC(=O)Cc1cc(F)cc(F)c1)C(=O)N[C@H](C(=O)OC(C)(C)C)c1ccccc1,98.5%,
CNC(=O)c1ccc2cc(C3(O)CCn4cncc43)ccc2c1 (stereo not given),107%,
CN1CCN(C2=Nc3cc(Cl)ccc3Nc3ccccc32)CC1,87.2%,
Cc1noc(NS(=O)(=O)c2ccc(N)cc2)c1C,112%,
O=C(CCCN1CCC(O)(c2ccc(Cl)cc2)CC1)c1ccc(F)cc1,91.2%,
CCCCCCCCCC(=O)N[C@@H](Cc1c[nH]c2ccccc12)C(=O)N[C@H](CC(N)=O)C(=O)N[C@@H](CC(=O)O)C(=O)N[C@@H]1C(=O)NCC(=O)N[C@@H](CCCN)C(=O)N[C@@H](CC(=O)O)C(=O)N[C@H](C)C(=O)N[C@@H](CC(=O)O)C(=O)NCC(=O)N[C@H](CO)C(=O)N[C@@H]([C@@H](C)CC(=O)O)C(=O)N[C@@H](CC(=O)c2ccccc2N)C(=O)O[C@@H]1C,104%,
COc1ccc(CC2c3cc(OC)c(OC)cc3CC[N+]2(C)CCC(=O)OCCCCCOC(=O)CC[N+]2(C)CCc3cc(OC)c(OC)cc3C2Cc2ccc(OC)c(OC)c2)cc1OC (stereo not given),93.9% [at 5.15 µM],
O=C(O)c1c(Cl)c(Cl)c(Cl)c(Cl)c1-c1c2cc(I)c(=O)c(I)c-2oc2c(I)c(O)c(I)cc12,,8330 nM (active)
CCC(=O)OCC(=O)[C@@]1(OC(=O)CC)[C@@H](C)C[C@@H]2[C@H]3CCC4=CC(=O)C=C[C@]4(C)[C@@]3(F)[C@@H](O)C[C@@]21C,,5900 nM (active)
COC(=O)Nc1nc2ccc(C(=O)c3ccccc3)cc2[nH]1,,1050 nM (active)
CN1CCCN(C(=O)c2cccc(-c3ccc(C=C4C(=O)Nc5ccc(Cl)cc54)o3)c2)CC1,,2960 nM (active)
COc1cc2c(Nc3ccc(Cl)c(Cl)c3F)ncnc2cc1OCC1C[C@@H]2CN(C)C[C@@H]2C1 (stereo not given in full),,20900 nM (active)
NC(=O)[C@H]1CCS[C@@H]2C[C@]3(CCCN3C(=O)Cc3ccc(NC(=O)COc4ccc(Cl)cc4Cl)cc3)C(=O)N12,,588 nM (active)
